In PubChem BioAssay:
Unmarked numbers belong to inactive results. For part of these data: Entries with a potency or affinity are not part of this list. The source made the active and inactive calls. Unless noted, no rule for the calls is given here.

How the values were obtained:
[1] = antimalarial activity against Dd2 strain (AID 2302;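 active = growth inhibition above 50% at the single 2 µM test dose, taken to imply half-maximal potency below 2 µM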;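 also: 0% = DMSO untreated growth and 100% = chloroquine plus artemisinin killed control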); details: P. falciparum Dd2 in RBCs, LDH growth readout, 72 h; at 2 µM; hits give high values
[2] = HepG2 cytotoxicity, primary screen, cytotoxicity control for P. falciparum antimalarial project, cell-based, ATP luminescence (AID 2303;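 active = inhibition above 50%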;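 also: 0% = DMSO wells and 100% = digitonin-killed cells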); details: HepG2 viability, 24-48 h, at 10 µM, hits give high values
[3] = target: L-lactate dehydrogenase (Plasmodium falciparum (isolate CDC / Honduras)) (UniProt Q27743); experiment: PfLDH activity inhibition – cell lysate, 3D7 strain, counter-screen for P. falciparum growth inhibition project (AID 2304);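 also: 0% = vehicle and 100% = reference inhibitor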; details: P. falciparum 3D7 crude extract, LDH APAD/NBT absorbance; at 2 µM; hits give high values
L-lactate dehydrogenase (Plasmodium falciparum (isolate CDC / Honduras)), sequence (Q27743 whole entry, looked up): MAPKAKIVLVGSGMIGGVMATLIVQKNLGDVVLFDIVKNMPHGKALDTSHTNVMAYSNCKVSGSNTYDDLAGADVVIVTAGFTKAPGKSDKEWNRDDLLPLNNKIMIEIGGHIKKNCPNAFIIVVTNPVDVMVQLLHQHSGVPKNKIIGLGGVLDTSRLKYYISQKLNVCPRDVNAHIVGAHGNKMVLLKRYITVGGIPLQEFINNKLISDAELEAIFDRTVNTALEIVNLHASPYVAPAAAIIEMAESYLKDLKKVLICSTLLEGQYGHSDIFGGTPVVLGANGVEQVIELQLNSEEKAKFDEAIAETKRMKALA

[4] = inhibition of 3D7 malaria parasite growth – strain 3D7 (AID 2306);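 also: 0% = DMSO wells and 100% = chloroquine plus artemisinin control wells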; details: P. falciparum 3D7 erythrocytic growth, LDH absorbance, 72 h; at 2 µM; hits give high values
[5] = target: Calcium-dependent protein kinase 1 (Plasmodium falciparum (isolate 3D7)) (UniProt P62344); experiment: PfCDPK1 kinase inhibitors, biochemical, TCAMS library (AID 1159585; cut-off not given, nearly all actives have IC50 up to about 0.98 µM;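 also: inhibitors leave more ATP so luminescence rises with inhibition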); details: recombinant PfCDPK1, Kinase-Glo ATP depletion luminescence
Calcium-dependent protein kinase 1 (Plasmodium falciparum (isolate 3D7)), sequence (P62344 whole entry, looked up): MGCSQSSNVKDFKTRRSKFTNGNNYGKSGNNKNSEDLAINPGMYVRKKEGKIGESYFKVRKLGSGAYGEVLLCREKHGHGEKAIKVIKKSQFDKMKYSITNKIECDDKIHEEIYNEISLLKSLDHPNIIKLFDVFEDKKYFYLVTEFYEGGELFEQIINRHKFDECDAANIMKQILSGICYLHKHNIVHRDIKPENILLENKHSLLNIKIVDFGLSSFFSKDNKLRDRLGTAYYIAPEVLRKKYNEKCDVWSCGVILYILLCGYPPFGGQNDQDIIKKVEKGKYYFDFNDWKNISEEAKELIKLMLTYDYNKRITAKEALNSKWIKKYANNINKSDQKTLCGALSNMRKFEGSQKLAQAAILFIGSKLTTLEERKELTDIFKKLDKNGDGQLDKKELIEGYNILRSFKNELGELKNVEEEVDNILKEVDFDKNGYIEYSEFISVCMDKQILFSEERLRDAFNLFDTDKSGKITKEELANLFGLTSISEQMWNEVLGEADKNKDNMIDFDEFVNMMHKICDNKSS

[6] = target: Plasmodium falciparum protein kinase 6 (PK6, PF3D7_1337100) (UniProt Q8IDW1); experiment: PfPK6 kinase inhibitors, biochemical, TCAMS library (AID 1159586); details: recombinant PfPK6, Kinase-Glo ATP depletion luminescence
Plasmodium falciparum protein kinase 6 (PK6, PF3D7_1337100), sequence (Q8IDW1 1-305): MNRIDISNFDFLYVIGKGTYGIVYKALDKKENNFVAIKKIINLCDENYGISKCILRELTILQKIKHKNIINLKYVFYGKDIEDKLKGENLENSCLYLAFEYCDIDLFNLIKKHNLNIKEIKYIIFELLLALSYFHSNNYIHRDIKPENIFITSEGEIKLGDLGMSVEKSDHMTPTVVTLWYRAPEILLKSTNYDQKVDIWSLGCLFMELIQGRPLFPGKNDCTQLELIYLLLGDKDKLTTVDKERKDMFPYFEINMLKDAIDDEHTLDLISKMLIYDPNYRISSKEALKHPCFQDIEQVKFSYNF

[7] = target: Protein kinase 7 (PK7), Plasmodium falciparum 3D7 (PF3D7_0213400) (UniProt Q7YTF7); experiment: inhibition of Plasmodium PK7 catalytic activity – biochemical, TCAMS antimalarial set, Kinase-Glo luminescence (AID 1159587); details: recombinant PfPK7, Kinase-Glo ATP depletion luminescence
Protein kinase 7 (PK7), Plasmodium falciparum 3D7 (PF3D7_0213400), sequence (Q7YTF7 1-343): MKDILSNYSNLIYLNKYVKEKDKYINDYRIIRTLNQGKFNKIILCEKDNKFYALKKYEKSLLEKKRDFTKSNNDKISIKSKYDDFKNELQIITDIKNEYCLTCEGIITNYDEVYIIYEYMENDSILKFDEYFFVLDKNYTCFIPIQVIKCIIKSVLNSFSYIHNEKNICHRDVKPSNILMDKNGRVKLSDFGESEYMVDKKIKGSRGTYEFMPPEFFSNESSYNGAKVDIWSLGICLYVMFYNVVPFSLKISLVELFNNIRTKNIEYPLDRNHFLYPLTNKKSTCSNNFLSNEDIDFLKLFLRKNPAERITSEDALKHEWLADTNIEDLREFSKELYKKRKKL

[8] = target: Calcium-dependent protein kinase 4 (Plasmodium falciparum (isolate 3D7)) (UniProt Q8IBS5); experiment: PfCDPK4 kinase inhibitors, biochemical, TCAMS library (AID 1159588; cut-off not given, nearly all actives have IC50 up to about 0.91 µM); details: recombinant PfCDPK4, Kinase-Glo ATP depletion luminescence
Calcium-dependent protein kinase 4 (Plasmodium falciparum (isolate 3D7)), sequence (Q8IBS5 whole entry, looked up): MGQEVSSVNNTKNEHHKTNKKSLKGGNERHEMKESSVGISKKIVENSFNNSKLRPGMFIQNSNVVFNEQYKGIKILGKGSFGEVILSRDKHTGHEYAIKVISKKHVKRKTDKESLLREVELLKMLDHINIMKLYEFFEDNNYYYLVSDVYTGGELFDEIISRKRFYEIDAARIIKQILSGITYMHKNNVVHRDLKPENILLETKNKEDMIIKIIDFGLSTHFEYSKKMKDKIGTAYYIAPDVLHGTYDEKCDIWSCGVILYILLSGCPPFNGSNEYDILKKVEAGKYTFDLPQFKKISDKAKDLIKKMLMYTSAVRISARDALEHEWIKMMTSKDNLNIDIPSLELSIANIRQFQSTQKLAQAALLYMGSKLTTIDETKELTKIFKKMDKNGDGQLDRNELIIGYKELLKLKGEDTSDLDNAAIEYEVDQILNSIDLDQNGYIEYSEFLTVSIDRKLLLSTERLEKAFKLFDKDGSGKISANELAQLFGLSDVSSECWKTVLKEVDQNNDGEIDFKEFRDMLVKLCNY

Compound | growth inhibition [1] | inhibition [2] | inhibition [3] [%] | growth inhibition [4] | outcome [5] | outcome [6] | outcome [7] | outcome [8]
CC(C)CCNc1nc(NCCCc2ccccc2)c2cc(O)ccc2n1 | 95% (active) | 14% | -1 | 101% (active) | inactive | inactive | inactive | inactive
CCOc1ccc2nc(C)cc(NN=Cc3ccccc3Cl)c2c1 | 100% (active) | 11% | -4 | 101% (active) | inactive | inactive | inactive | inactive
CCOC(=O)c1ccc(OCCCCCCOc2ccc(Br)cc2)cc1 | -2% | 12% | -4 | 98% (active) | inactive | inactive | inactive | inactive
CCCNC[C@@H](O)[C@H](Cc1ccccc1)NC(=O)c1cc2c3c(c1)c(CC)cn3CCS(=O)(=O)N2C | 98% (active) | -4% | 2 | 97% (active) | inactive | inactive | inactive | inactive
O=C(Nc1ccc(-c2ccccc2)cc1)Nc1ccc2c(c1)CCNCC2 | 48% | 41% | -2 | 97% (active) | inactive | inactive | inactive | inactive
C[C@H](Cc1ccc(C(=O)OC(c2ccccc2)c2ccccc2)cc1)NC[C@H](O)c1ccccc1 | 98% (active) | 83% (active) | -3 | 100% (active) | inactive | inactive | inactive | inactive
COc1ccc(CCNCCCCCCNCCc2cccc([N+](=O)[O-])c2)cc1OC | -3% | 13% | -6 | 93% (active) | inactive | inactive | inactive | inactive
CC(C)(C)c1ccc(NC(=O)c2cccc(CN3CCCN(Cc4cccc(O)c4)CC3)c2)cc1 | 69% (active) | 97% (active) | 4 | 101% (active) | inactive | inactive | inactive | inactive
COc1ccc2ccccc2c1C=NNc1cc(C)nc2c(C)cccc12 | 94% (active) | -3% | -4 | 102% (active) | inactive | inactive | inactive | inactive
COc1c(C2CCN(CCCCNC(=O)c3cc(-c4ccc(Cl)cc4)oc3C)CC2)ccc2c1CCCC2 | 27% | 93% (active) | 2 | 97% (active) | inactive | inactive | inactive | inactive
COc1ccc2nc3cc(Cl)ccc3c(NCCNCC(O)CO)c2n1 (stereo unspecified) | 101% (active) | 12% | 2 | 100% (active) | inactive | inactive | inactive | inactive
Oc1ccc(-c2cc(COc3ccccc3C(F)(F)F)c(C3=CCNCC3)cc2COc2ccccc2C(F)(F)F)cc1 | 62% (active) | 18% | 3 | 100% (active) | inactive | inactive | inactive | inactive
CCCCC(CC)NC(=O)[C@H]1CNCCN1C(=O)CCCc1ccccc1 (stereo partly specified) | -1% | 5% | 1 | 94% (active) | inactive | inactive | inactive | inactive
c1ccc2[nH]c(-c3ccc(-c4ccc(CN5CCCCC5)cc4)cc3)nc2c1 | 100% (active) | 27% | 2 | 99% (active) | inactive | inactive | inactive | inactive
COc1ccc(C2(CNCC(O)c3cccc([N+](=O)[O-])c3)CCCC2)cc1OC (stereo unspecified) | 85% (active) | 10% | 5 | 93% (active) | inactive | inactive | inactive | inactive
CCN1CCC(N(Cc2ccc(-c3ccc(C(F)(F)F)cc3)cc2)C(=O)Cn2c(CCc3cccc(F)c3F)cc(=O)c3cn(C)nc32)CC1 | 87% (active) | 27% | 2 | 95% (active) | inactive | inactive | inactive | inactive
CCCCCN1CCCC1CNS(=O)(=O)c1ccc(C(=O)Nc2ccc(C(F)(F)F)cc2)cc1 (stereo unspecified) | -3% | 19% | -2 | 87% (active) | inactive | inactive | inactive | inactive
CCCc1ccc(NC(=O)c2cccc(CN3CCCN(Cc4cccc(C#N)c4)CC3)c2)cc1 | 0% | 20% | -4 | 85% (active) | inactive | inactive | inactive | inactive
CCC[C@@H]([C@@H](CC(C)C)C(=O)N[C@@H](CCCNc1nccc(C(F)(F)F)n1)C(=O)Nc1nccs1)N(O)C=O | 98% (active) | -4% | 8 | 99% (active) | inactive | inactive | inactive | inactive
N#Cc1ccccc1N1CCN(C2CCC(NC(=O)c3n[nH]c4cc(C(F)(F)F)ccc34)CC2)CC1 (stereo unspecified) | 34% | 15% | -4 | 84% (active) | inactive | inactive | inactive | inactive
CCNCc1cccc(-c2ccc3ccnc(N)c3c2)c1 | 98% (active) | 17% | 0 | 100% (active) | inactive | inactive | inactive | inactive

Compound | growth inhibition [1] | inhibition [2] | inhibition [3] [%] | growth inhibition [4] | outcome [5] | outcome [6] | outcome [7] | outcome [8]
CC(Cc1ccc(CN2CCN(Cc3ccccc3)CC2)cc1)NCC(O)c1cccc(C(F)(F)F)c1 (stereo unspecified) | 98% (active) | 51% (active) | -7 | 97% (active) | inactive | inactive | inactive | inactive
COc1ccc(NC(=O)[C@H](CC(C)C)Nc2ccnc(Nc3ccccc3)n2)cc1 | 32% | -7% | 3 | 92% (active) | inactive | inactive | inactive | inactive
C[C@H](Cc1ccc(S(=O)(=O)c2ccc(C[C@@H](C)NC[C@H](O)c3cccc(Cl)c3)cc2)cc1)NC[C@H](O)c1cccc(Cl)c1 | 98% (active) | 100% (active) | -9 | 99% (active) | inactive | inactive | inactive | inactive
O=C(/C=C/c1ccc(Cl)c(Cl)c1)NCCCCCN1CCC(CCNC(=O)/C=C/c2cc(C(F)(F)F)ccc2F)CC1 | 46% | 25% | -5 | 98% (active) | inactive | inactive | inactive | inactive
COC(=O)c1ccc(C(=O)NCCCCN2CCC(c3ccc4c(c3OC)CCCC4)CC2)cc1-c1ccc(C(F)(F)F)cc1 | 19% | 24% | 2 | 93% (active) | inactive | inactive | inactive | inactive
NS(=O)(=O)c1ccc(CNc2ccc3ncc(-c4ccc(Cl)cc4)n3n2)cc1 | 99% (active) | 26% | -4 | 96% (active) | inactive | inactive | inactive | inactive
COc1ccc2c(c1)CC(C)(C)NC2CCCCCCCCC1NC(C)(C)Cc2cc(OC)ccc21 (stereo unspecified) | 62% (active) | 42% | 0 | 98% (active) | inactive | inactive | inactive | inactive
Cc1cc(NN=Cc2ccccn2)c2cc(F)ccc2n1 | 96% (active) | 9% | 5 | 100% (active) | inactive | inactive | inactive | inactive
O=C(Nc1cccc(CN2CCCN(Cc3cccc(F)c3)CC2)c1)c1ccc(Cl)c(Cl)c1 | 6% | 28% | -1 | 85% (active) | inactive | inactive | inactive | inactive
O=C(Nc1ccccc1-c1ccccc1)C1CCCN1C(=O)Nc1ccc(Cl)cc1 (stereo unspecified) | 90% (active) | -6% | -4 | 96% (active) | inactive | inactive | inactive | inactive
O=C(NCCN1CCCc2ccccc21)C1CCN(c2nc(-c3ccc(Cl)cc3)no2)CC1 | 62% (active) | 11% | -1 | 86% (active) | inactive | inactive | inactive | inactive
O=C(N[C@@H](Cc1ccccc1)C(=O)NCc1cccc2ccccc12)c1ccc(O)c(-c2ccc(Cl)c(Cl)c2)c1 | 97% (active) | -6% | 4 | 101% (active) | inactive | inactive | inactive | inactive
Cc1ccc(NC(=O)N2CCN(CCCCCNC(=O)/C=C/c3ccc(Cl)c(Cl)c3)CC2)cc1C | -5% | 7% | 0 | 94% (active) | inactive | inactive | inactive | inactive
CC(C)(C)c1ccc(CN2CCC(CNC(=O)c3cc(-c4cccc(Cl)c4)cs3)C2)cc1 (stereo unspecified) | 83% (active) | 44% | 1 | 101% (active) | inactive | inactive | inactive | inactive
CCc1c(CCNCCCCCCNCCc2ccc([N+](=O)[O-])cc2)ccc(OC)c1OC | 2% | 35% | 6 | 101% (active) | inactive | inactive | inactive | inactive
CCOC(=O)C(=O)N1c2ccc(OCC)cc2-c2c(ssc2=S)C1(C)C | 100% (active) | 5% | -4 | 99% (active) | inactive | inactive | inactive | inactive
Cc1cccc2[nH]c(-c3cccc(-c4cccc(C(=O)NCc5nccn5C)c4)c3)nc12 | 50% (active) | 22% | 8 | 99% (active) | inactive | inactive | inactive | inactive
Cc1[nH]c2ccccc2c1CC1CCN(CC2CCN(C(=O)/C=C/c3ccc(Cl)c(Cl)c3)CC2)CC1 | 14% | 34% | -3 | 92% (active) | inactive | inactive | inactive | inactive
Cc1ccn2c(C(=O)N3CCN(c4cccc5c4nc(-c4ccoc4)n5Cc4ccccn4)CC3)c(C)nc2c1 | 99% (active) | 2% | -1 | 98% (active) | inactive | inactive | inactive | inactive
COc1ccc(CCCN2C(=O)C(c3ccccc3)(c3ccccc3)N=C2N)cc1 | 76% (active) | 21% | 5 | 94% (active) | inactive | inactive | inactive | inactive
O=C(NC1CCN(Cc2ccccc2)CC1)c1cc(-c2ccncc2)c(-c2ccc(Cl)c(O)c2)o1 | 86% (active) | 9% | 1 | 100% (active) | inactive | inactive | inactive | inactive
